PubChem BioAssay (NCATS)
Results filed as inconclusive are left out. Activity calls are given as the source filed them. Unless noted, the call rests on the fitted dose curve; in most records, active means well fitted curve in either direction with a large enough effect (not every such curve was filed as active); inconclusive means small, poorly fitted or top-dose-only effect, or another doubt; inactive means flat fitted curve, though single readings scatter.

How the values were obtained:
[1] = molecular target: Lysosomal acid glucosylceramidase (Homo sapiens) (UniProt P04062); experiment: Glucocerebrosidase-p2 (AID 348; in the data active means potency below about 10 µM; further: potency means the concentration at half of the fitted maximal effect); conditions: purified GBA, blue fluorogenic substrate, 40 min
Chain of Lysosomal acid glucosylceramidase (Homo sapiens) (P04062 whole entry, looked up): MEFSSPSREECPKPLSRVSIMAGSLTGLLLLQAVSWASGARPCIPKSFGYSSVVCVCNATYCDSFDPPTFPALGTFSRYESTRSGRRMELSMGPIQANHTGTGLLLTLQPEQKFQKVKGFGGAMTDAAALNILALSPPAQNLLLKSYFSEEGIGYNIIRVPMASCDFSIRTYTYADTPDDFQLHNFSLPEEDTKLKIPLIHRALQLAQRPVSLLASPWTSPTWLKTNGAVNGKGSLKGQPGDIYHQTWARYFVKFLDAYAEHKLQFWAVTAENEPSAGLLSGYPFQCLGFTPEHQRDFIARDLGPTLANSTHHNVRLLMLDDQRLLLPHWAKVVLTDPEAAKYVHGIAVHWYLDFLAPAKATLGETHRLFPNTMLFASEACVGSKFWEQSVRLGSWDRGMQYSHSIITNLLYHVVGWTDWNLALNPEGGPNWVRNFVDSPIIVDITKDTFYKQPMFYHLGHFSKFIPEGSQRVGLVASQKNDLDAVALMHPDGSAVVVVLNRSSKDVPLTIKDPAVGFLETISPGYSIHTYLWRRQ
Summary of the method: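 Compounds titrated from 0.6 nM upwards against 0.2 nM enzyme in pH 5.9 citric acid/KH2PO4, taurocholate, tween-20; blue fluorogenic substrate 80 uM, 40 min room temperature, stopped and read Ex 365/Em 440 for AC50.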

[2] = molecular target: Glucocorticoid receptor (Homo sapiens) (UniProt P04150); experiment: GR-EFC Redistribution (AID 451; calls by dose curve; further: potency means the concentration at half of the fitted maximal effect); conditions: CHO-K1 GR-EFC translocation, beta-gal luminescence, 2 h
Chain of Glucocorticoid receptor (Homo sapiens) (P04150 whole entry, looked up, the tested form may be a part): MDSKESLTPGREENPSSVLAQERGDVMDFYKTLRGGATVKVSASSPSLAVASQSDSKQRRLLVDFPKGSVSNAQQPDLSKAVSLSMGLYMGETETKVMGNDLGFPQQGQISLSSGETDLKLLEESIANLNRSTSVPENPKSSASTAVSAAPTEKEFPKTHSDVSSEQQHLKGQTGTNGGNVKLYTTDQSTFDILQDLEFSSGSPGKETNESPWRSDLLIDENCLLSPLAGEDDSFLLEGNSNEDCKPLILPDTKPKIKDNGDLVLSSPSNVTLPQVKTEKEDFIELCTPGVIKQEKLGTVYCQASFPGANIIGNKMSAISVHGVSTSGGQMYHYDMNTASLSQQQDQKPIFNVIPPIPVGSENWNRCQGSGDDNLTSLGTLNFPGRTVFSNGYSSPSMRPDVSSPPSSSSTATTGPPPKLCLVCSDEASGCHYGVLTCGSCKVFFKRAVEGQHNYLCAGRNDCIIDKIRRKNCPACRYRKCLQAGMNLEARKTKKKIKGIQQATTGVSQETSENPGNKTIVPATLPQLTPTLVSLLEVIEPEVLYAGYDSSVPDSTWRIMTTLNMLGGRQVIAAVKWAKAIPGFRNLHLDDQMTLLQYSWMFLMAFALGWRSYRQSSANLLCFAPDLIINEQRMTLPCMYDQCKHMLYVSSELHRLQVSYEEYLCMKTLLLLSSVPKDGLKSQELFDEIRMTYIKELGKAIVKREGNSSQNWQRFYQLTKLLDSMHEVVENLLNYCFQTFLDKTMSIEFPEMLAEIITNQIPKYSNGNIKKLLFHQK
Summary of the method: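 CHO-K1 cells stably expressing nuclear-localized β-gal enzyme acceptor and GR fused C-terminally to the enzyme donor fragment; ligand-driven nuclear translocation restores β-gal by complementation. Compounds titrated up to 46 uM final, 2 h at 37 °C; luminescence read.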

[3] = molecular target: Ubiquitin carboxyl-terminal hydrolase 1 (Homo sapiens) (UniProt O94782); experiment: Inhibitors of USP1/UAF1: Pilot qHTS (AID 504865; active means well fitted inhibition curve with a large enough effect;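 further: rhodamine fluorescence freed from ubiquitin-rhodamine substrate followed over time; top concentration of the series differs between compounds; on the % scale 0 is the no-effect control and ±100 the full control effect; nearly all actives have a fitted effect of over 35% in size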); conditions: purified USP1/UAF1, Ub-rhodamine cleavage fluorescence; series mostly up to 54.9 µM
Chain of Ubiquitin carboxyl-terminal hydrolase 1 (Homo sapiens) (O94782 whole entry, looked up): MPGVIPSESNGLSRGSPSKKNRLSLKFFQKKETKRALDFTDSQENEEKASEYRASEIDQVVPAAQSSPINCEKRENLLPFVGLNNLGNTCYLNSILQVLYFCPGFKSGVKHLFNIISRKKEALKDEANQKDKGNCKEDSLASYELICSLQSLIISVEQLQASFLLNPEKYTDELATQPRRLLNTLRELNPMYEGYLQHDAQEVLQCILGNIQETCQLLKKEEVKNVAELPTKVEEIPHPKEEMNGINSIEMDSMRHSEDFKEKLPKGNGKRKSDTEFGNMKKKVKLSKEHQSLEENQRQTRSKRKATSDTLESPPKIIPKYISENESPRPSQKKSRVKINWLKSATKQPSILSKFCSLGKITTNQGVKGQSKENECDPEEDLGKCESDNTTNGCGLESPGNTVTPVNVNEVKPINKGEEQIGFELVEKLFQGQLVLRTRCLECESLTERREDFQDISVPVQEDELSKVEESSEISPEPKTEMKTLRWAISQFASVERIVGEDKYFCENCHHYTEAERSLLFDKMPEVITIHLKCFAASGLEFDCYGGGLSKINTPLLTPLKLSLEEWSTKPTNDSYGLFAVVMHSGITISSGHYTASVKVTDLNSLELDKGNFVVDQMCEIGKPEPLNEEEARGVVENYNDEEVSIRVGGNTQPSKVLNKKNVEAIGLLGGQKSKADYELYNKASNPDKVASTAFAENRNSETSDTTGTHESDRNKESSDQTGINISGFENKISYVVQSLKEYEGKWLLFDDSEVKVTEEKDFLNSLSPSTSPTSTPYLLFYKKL
Summary of the method: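 1nM USP1/UAF1 + cpd, 15 min RT; start w/ Ub-Rho 150nM final; kinetic FL 480/540 nm, 6 reads q60 s. Buffer 50mM HEPES pH 7.8, 0.5mM EDTA, 1mM TCEP, 0.01% Tween-20, 0.1 mg/ml BSA.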

[4] = AP1 Signaling Pathway (AID 357); conditions: ME-180 (cervical carcinoma) AP-1-bla reporter, EGF-induced, beta-lactamase ratio, 5 h; at 7.69 µM (top of the series) unless noted;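 further: ME-180 reporter cells stimulated with EGF at its EC50 level; on the % scale 0 is the no-effect control and ±100 the full control effect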
Summary of the method: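 Cells are seeded overnight, exposed to compound titrations and an EC50 level of EGF for 5 hours at 37 °C, then loaded with CCF4 dye for 2.5 hours. Beta-lactamase activity under the AP-1 element is read as a blue/green ratio.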

[5] = NFAT Signaling Pathway (AID 444); conditions: Jurkat NFAT-bla M1, carbachol, beta-lactamase ratio, 5 h; at 7.69 µM (top of the series) unless noted;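 further: carbachol stimulus at about its EC50 of 1 µM final; on the % scale 0 is the no-effect control and ±100 the full control effect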
Summary of the method: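 Jurkat cells carrying an NFAT-driven β-lactamase reporter and co-transfected muscarinic M1 receptor were treated with compound plus carbachol (1 uM final, an EC50 level) for 5 h at 37 °C. CCF4 loading followed for 1 h at RT; 460/530 nm ratio gave %activity.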

[6] = molecular target: Glucocorticoid receptor (Homo sapiens) (UniProt P04150); experiment: GR-GFP Redistribution (AID 450;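 active means compounds whose dose series gives a full or clear partial fitted curve of increased nuclear translocation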; further: potency means the concentration at half of the fitted maximal effect); conditions: U2OS GR-GFP nuclear translocation, laser cytometry, 2 h
[7] = molecular target: Mitogen-activated protein kinase 10 (Mus musculus) (UniProt Q61831); experiment: JNK3 AlphaScreen Assay (AID 530); conditions: JNK3 lysate, c-Jun phosphorylation; series mostly up to 57.1 µM;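 further: kinase came from lysate of stimulated human HepG2 cells; signal reports phosphorylation of biotinylated GST-cJun 1-79 at Ser73 with 10 µM ATP; on the % scale 0 is the no-effect control and ±100 the full control effect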
Summary of the method: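 Inhibitors reduce antibody binding to phosphorylated biotin-cJun, lowering AlphaScreen luminescence. Lysates from HepG2 cells pre-activated by IL-1beta plus TNF-alpha supplied JNK3; compounds were titrated.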

COCCn1c(=O)c(-c2cccs2)nc2cnc(N3CCNCC3)nc21
inactive: Potency [1] > 11.4 µM | Potency [2] > 46 µM | Potency [3]

COCCn1c(=O)c(-c2ccc(F)cc2)nc2cnc(Nc3cccc(OC)c3)nc21
inactive: Potency [1] > 11.4 µM | activity change, negative = inhibition [4] -8.42% | activity change, negative = inhibition [5] -5.01% | Potency [6] > 9.22 µM | Potency [2] > 46 µM | Potency [7] | Potency [3]

Cc1cccc(CNc2ncncc2-c2ccccc2C)c1
inactive: activity change, negative = inhibition [4] -10% | activity change, negative = inhibition [5] -10.9% | Potency [2] > 46 µM | Potency [3]

CN1CCN(c2ncc3nc(CCc4ccccc4)c(=O)n(CCc4ccccc4)c3n2)CC1
inactive: activity change, negative = inhibition [4] -6.08% | activity change, negative = inhibition [5] -18.1% | Potency [6] > 9.22 µM | Potency [2] > 46 µM | Potency [7] | Potency [3]

COc1cccc(-c2nc(NCc3cccnc3)c3ccccc3n2)c1
inactive: Potency [1] > 11.4 µM | activity change, negative = inhibition [4] -1.11% | activity change, negative = inhibition [5] 27.1% | Potency [6] > 46 µM | Potency [2] > 46 µM | Potency [7]

COc1ccc(Oc2ncc3nc(-c4ccc(F)cc4)c(=O)n(CCC#N)c3n2)cc1
inactive: Potency [1] > 11.4 µM | activity change, negative = inhibition [4] -16.1% | activity change, negative = inhibition [5] 1.8% | Potency [6] > 9.22 µM | Potency [2] > 46 µM | Potency [7] | Potency [3]

COc1ccccc1-c1nc(Nc2ccncc2)c2ccccc2n1
inactive: activity change, negative = inhibition [4] -6.27% | Potency [6] > 46 µM | Potency [2] > 46 µM | Potency [7] | Potency [3]

CC(=O)NCCNc1nc(-c2cccc(C#N)c2)nc2ccccc12
inactive: Potency [1] > 11.4 µM | activity change, negative = inhibition [4] 2.77% | activity change, negative = inhibition [5] 12.4% | Potency [6] > 46 µM | Potency [2] > 46 µM | Potency [7] | Potency [3]

COc1ccccc1CNc1nc(-c2ccoc2)nc2ccccc12
inactive: activity change, negative = inhibition [4] 7.68% | activity change, negative = inhibition [5] -19.8% | Potency [6] > 46 µM | Potency [7] | Potency [3]

CN1CCN(c2ncnc3ccc(-c4ccccc4C(F)(F)F)cc23)CC1
inactive: Potency [1] > 11.4 µM | activity change, negative = inhibition [5] -19.6% | Potency [6] > 46 µM | Potency [2] > 46 µM | Potency [7] | Potency [3]

COCCNc1ncnc2ccc(-c3ccccc3OC)cc12
inactive: Potency [1] > 11.4 µM | activity change, negative = inhibition [4] -6.49% | activity change, negative = inhibition [5] 2.23% | Potency [6] > 46 µM | Potency [2] > 46 µM | Potency [7] | Potency [3]

COc1ccccc1CNc1ncncc1-c1ccccc1C(F)(F)F
inactive: Potency [1] > 11.4 µM | activity change, negative = inhibition [4] -7.72% | activity change, negative = inhibition [5] -21.7% | Potency [6] > 46 µM | Potency [2] > 46 µM | Potency [7] | Potency [3]

COc1ncc2nc(-c3cccs3)c(=O)n(CCC#N)c2n1
inactive: Potency [1] > 11.4 µM | activity change, negative = inhibition [4] 10.4% | activity change, negative = inhibition [5] 8.94% | Potency [6] > 9.22 µM | Potency [2] > 46 µM | Potency [7] | Potency [3]

CN(C)c1ncnc2ccc(-c3cccc(NS(C)(=O)=O)c3)cc12
inactive: Potency [1] > 11.4 µM | activity change, negative = inhibition [4] -26.5% | Potency [6] > 46 µM | Potency [2] > 46 µM | Potency [7] | Potency [3]

c1cn(-c2ncnc3ccc(-c4ccoc4)cc23)cn1
inactive: Potency [1] > 11.4 µM | activity change, negative = inhibition [5] -5.74% | Potency [2] > 46 µM | Potency [7] | Potency [3]

Cc1ccccc1-c1nc(Nc2ccncc2)c2ccccc2n1
inactive: activity change, negative = inhibition [4] -17.3% | activity change, negative = inhibition [5] 6.78% | Potency [6] > 46 µM | Potency [7]

COc1cccc(-c2cncnc2NCCN2CCOCC2)c1
inactive: Potency [1] > 11.4 µM | activity change, negative = inhibition [4] 24.4% | Potency [6] > 46 µM | Potency [2] > 46 µM | Potency [7] | Potency [3]

Cc1cnc(CNc2ncnc3ccc(-c4ccccc4C)cc23)cn1
inactive: Potency [1] > 11.4 µM | activity change, negative = inhibition [4] -14.7% | activity change, negative = inhibition [5] -7.95% | Potency [6] > 46 µM | Potency [2] > 46 µM | Potency [3]

Cc1nc2cnc(OCc3ccccc3)nc2n(CCc2ccccc2)c1=O
inactive: activity change, negative = inhibition [4] 2.1% | activity change, negative = inhibition [5] -10.4% | Potency [2] > 46 µM | Potency [3]

Clc1ccccc1-c1nc(-n2ccnc2)c2ccccc2n1
inactive: activity change, negative = inhibition [4] -5.23% | activity change, negative = inhibition [5] -17.9% | Potency [6] > 46 µM | Potency [2] > 46 µM | Potency [3]

Cc1cnc(CNc2ncnc3ccc(-c4ccccc4Cl)cc23)cn1
inactive: activity change, negative = inhibition [4] 14.6% | activity change, negative = inhibition [5] 7.91% | Potency [6] > 46 µM | Potency [3]

COc1ccc2[nH]cc(CCNc3ncnc4ccc(-c5ccoc5)cc34)c2c1
inactive: Potency [1] > 11.4 µM | activity change, negative = inhibition [5] 0.633% | Potency [6] > 46 µM | Potency [2] > 46 µM | Potency [7] | Potency [3]

COc1ccc(-n2c(=O)c(CCc3ccccc3)nc3cnc(OC)nc32)cc1
inactive: Potency [1] > 11.4 µM | activity change, negative = inhibition [4] -14.2% | activity change, negative = inhibition [5] 0.705% | Potency [6] > 9.22 µM | Potency [2] > 46 µM | Potency [7] | Potency [3]

Cc1ccccc1-c1ccc2ncnc(-n3ccnc3)c2c1
inactive: Potency [1] > 11.4 µM | Potency [2] > 46 µM | Potency [3]

CN(Cc1ccco1)c1cc(-c2ccc3c(c2)OCO3)ncn1
inactive: Potency [1] > 11.4 µM | activity change, negative = inhibition [4] -0.29% | activity change, negative = inhibition [5] -0.867% | Potency [6] > 46 µM | Potency [2] > 46 µM | Potency [7] | Potency [3]

COCCn1c(=O)c(CCc2ccccc2)nc2cnc(OCc3ccccc3)nc21
inactive: activity change, negative = inhibition [4] -21.6% | activity change, negative = inhibition [5] 4.34% | Potency [6] > 9.22 µM | Potency [2] > 46 µM | Potency [3]

O=c1c(CCc2ccccc2)nc2cnc(N3CCOCC3)nc2n1-c1ccccc1
inactive: Potency [1] > 11.4 µM | activity change, negative = inhibition [4] 1.07% | activity change, negative = inhibition [5] 1.96% | Potency [6] > 9.22 µM | Potency [2] > 46 µM | Potency [7] | Potency [3]
